A selection: hits, their analogues and other compounds. The true share with any hit is near 4.9%.
PP5 inh – PP5 (human) phosphatase inhibition; P53041; purified PP5c, OMFP substrate fluorescence; inhibition, % at 6.7 µM; 320,000 tested, 0.18% active;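 active = inhibition above the campaign's mean inhibition across all tested compounds plus 3 SD, cut at about 9.5% in these data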;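 also: 0% = DMSO only and 100% = 100 µM cantharidin control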
Calb FLC – affects C. albicans growth with fluconazole. growth inhibition, % (no concentration beside the values). 300,000 tested, 0.57% active. C. albicans CaCi-2 (fluconazole-resistant clinical isolate) + fluconazole, Alamar Blue growth, 48 h. AID 1979;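 active = growth inhibition above about 58% in most replicates, limit read from the data, passing the limit was not always enough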;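 also: all wells also contain fluconazole at 8 µg/ml as a sub-toxic cotreatment; 0% = median of DMSO wells and 100% = median of geldanamycin control wells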
CSC inhib – cancer stem cell inhibition | 300,000 tested, 1.1% active | inhibition, % at 7.5 µM | cancer stem cell-like cells viability, luminescence | AID 2717; in the data active = inhibition above about 75%; tested in HMLE shEcad cells
Beta apoptosis – beta cell apoptosis inhibition | protection from apoptosis, % (concentration not given with the values) | AID 435005 | 300,000 tested, 0.8% active | INS-1E cytokine-induced death, ATP luminescence, 48 h; percent of positive-control rescue, neutral wells zero;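 active = Every replicate reaches about 75%, or at least half do and their mean reaches it too, limit read from the data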;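 also: 0% = cytokine-treated negative control wells and 100% = positive control rescue; higher means more ATP so stronger rescue from cytokine killing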
PP1 inh – blocks human PP1-alpha phosphatase, a PP5 counter-screen. P62136. purified PP1alpha, OMFP fluorescence. inhibition, % at 6.7 µM. 320,000 tested, 0.9% active;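 active = inhibition above the mean inhibition of all tested compounds plus 3 SD, computed separately for each screening campaign, cut at about 15% in these data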
Target sequence (P62136 whole entry, looked up): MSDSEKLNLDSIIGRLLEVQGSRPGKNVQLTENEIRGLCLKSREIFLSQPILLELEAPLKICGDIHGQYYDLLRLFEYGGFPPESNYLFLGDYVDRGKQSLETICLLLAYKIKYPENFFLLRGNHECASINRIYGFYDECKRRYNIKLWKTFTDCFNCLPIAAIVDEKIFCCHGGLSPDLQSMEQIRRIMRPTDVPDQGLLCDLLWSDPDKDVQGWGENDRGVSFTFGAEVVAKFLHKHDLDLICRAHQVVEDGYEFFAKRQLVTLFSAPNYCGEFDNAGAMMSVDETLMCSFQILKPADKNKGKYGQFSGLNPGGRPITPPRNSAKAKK
Mdm2 MdmX PPI – disrupts the human Mdm2-MdmX interaction; O15151+Q00987; SaOS-2 split-luciferase Mdm2/MdmX complementation, luminescence; inhibition, % at 8 µM; 330,000 tested, 3% active; AID 485346;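 active = inhibition of at least 50% at 8 µM in the primary screen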
An asterisk follows results filed as active; ? = inconclusive; · = not tested or not shown.

SMILES	PP5 inh	Calb FLC	CSC inhib	Beta apoptosis	PP1 inh	Mdm2 MdmX PPI
Cc1cc(Nc2cccc(Cl)c2Cl)n2ncnc2n1	·	116.1*	-9.4	-5.8	·	17.9
Cc1c(OCC(=O)N[C@@H](Cc2ccccc2)C(=O)O)ccc2c1oc(=O)c1ccccc12	2.6	-5.6	-11.2	-2.7	15.2*	1.4
CCC(CO)Oc1cc(NCc2ccc(O)cc2)c2ncn(C(C)C)c2c1 (configuration not stated)	·	·	·	1.7	·	17.4
CN(CC(=O)Nc1cccc(F)c1)C(=O)C1CC(=O)N(Cc2ccco2)C1 (configuration not stated)	-0.5	1.9	1.1	-0.1	-4.0	-16.6
Cc1c(Cl)cnc(NC(=O)CSc2nncs2)c1Cl	-1.4	112.2*	-6.4	-0.6	0.3	5.8
CCCCOc1ccccc1C(=O)NNC(=S)NC(=O)c1ccccc1[N+](=O)[O-]	1.1	102.5*	20.0	66.8	6.0	41.9
CNC(=S)/N=C/NOCc1ccc(Cl)cc1Cl	2.6	92.9*	-2.5	·	0.0	23.1
COc1cc(/C=C/c2cccc[n+]2C)ccc1OCC(=O)Nc1ccccc1C	-0.1	2.6	-0.3	-0.1	-0.4	14.4
NNC(=O)Cn1c(-c2nonc2N)nc2ccccc21	1.5	-0.7	10.3	-8.6	11.2	-9.4
CCCOc1nc2c(c(=O)n(C)c(=O)n2C)n1Cc1cccc2ccccc12	3.1	25.3	5.4	103.0*	3.1	24.2
O=[N+]([O-])c1ccc2c(c1)[nH]c(=S)n2-c1ccccc1	0.3	84.6*	22.0	-6.1	-0.3	33.7
CC/C(=N/NC(=O)c1ccccc1O)c1c(C)[nH]n(-c2ccccc2)c1=O	0.8	101.1*	81.4*	36.2	-5.4	17.2
COc1cc2ccccc2cc1C(=O)Nc1ccc(Cc2ccncc2)cc1	5.8	26.3	97.4*	32.0	16.4*	29.4
COc1cccc(-c2nc(NC(C)C)c3ccccc3n2)c1O	3.8	85.5*	37.4	·	0.1	30.9
COc1ccc(-c2nc(-c3ccccn3)ncc2S(C)(=O)=O)cc1	-0.2	-27.7	-9.6	1.6	6.7	20.7
COc1ccc(NC(=O)Cc2ccc(C)cc2)c([N+](=O)[O-])c1	-0.8	-21.1	-7.4	-2.9	0.6	·
O=C(NCC1CCCO1)c1cc2n(n1)C(C(F)(F)F)CC(c1ccc(Br)cc1)N2 (configuration not stated)	2.5	92.8*	0.7	-29.6	-2.9	12.7
Cc1ccc(-c2csc(C3C(N)=NC(S)=C(C#N)C34CCCCC4)n2)cc1 (configuration not stated)	3.9	9.9	-11.3	-13.1	16.6*	8.3
Cc1cccc(N2NC(=O)/C(=C/c3ccc(-c4ccc(Cl)c(C(=O)O)c4)o3)C2=O)c1	·	102.7*	·	·	·	·
COC(=O)C1Cc2ccccc2CN1C(=O)CCl (configuration not stated)	-2.3	-3.7	-3.6	5.3	-3.2	37.5
O=C(CSCc1cccc(Br)c1)N=Nc1c(O)[nH]c2ccccc12	1.6	32.7	-7.6	-5.1	-2.7	-5.2
N#Cc1c(N)nc2c(c1-c1cccc(O)c1)CCCCCC2	3.6	15.0	81.8*	-3.0	1.9	34.8
CCC(CC)NC(=O)COC(=O)CCC(=O)c1ccc(Cl)cc1	1.1	-3.9	14.3	-7.8	12.9	22.5
NS(=O)(=O)c1ccc(CCNC(=O)c2ccc3c(=O)n4c(nc3c2)CCCCC4)cc1	·	·	-0.6	-5.0	·	-20.2
CN(Cc1nccn1C)C(=O)C1CCC(=O)N(Cc2cccc(C(F)(F)F)c2)C1 (configuration not stated)	0.2	-5.0	-2.4	-4.3	0.5	24.7
SMILES	PP5 inh	Calb FLC	CSC inhib	Beta apoptosis	PP1 inh	Mdm2 MdmX PPI
COc1cc(OC)c2c(c1)C(=O)OC2	0.1	24.9	-6.7	0.5	-0.2	7.8
O=C1COc2ccc(N3C(=O)C=CC3=O)cc2N1	0.9	-21.7	89.3*	1.4	0.8	19.0
COc1ccc(OCC(=O)N/N=C/C(C)=C/c2ccco2)c(Br)c1	-4.8	1.1	·	0.6	17.4*	39.4
Cn1nc(C(C)(C)C)cc1C(=O)NCc1cc(F)cc2c1OCOC2	1.3	-8.5	-11.9	101.7*	-1.2	24.7
O=C1/C(=C/c2ccc(C(=O)O)cc2)CCC/C1=C\c1ccc(C(=O)O)cc1	-0.8	-13.9	-4.8	0.4	-2.4	-11.4
CC(C)CC(c1nnnn1Cc1ccco1)N1CCN(c2cccc(Cl)c2)CC1 (configuration not stated)	0.6	-17.3	109.6*	18.8	-0.1	29.6
COc1cc(/C=C(/C#N)C(=O)Nc2ccccc2)c(Br)cc1OCc1ccc(C(=O)O)cc1	0.4	2.1	9.1	-2.2	5.2	-18.8
Cc1cccn2c(=O)c3cc(C(=O)NC4CCCC4)c(=N)n(CC4CCCO4)c3nc12 (configuration not stated)	0.4	1.4	-8.5	7.4	-0.1	23.2
COC(=O)c1nn(-c2ccccc2)c(Cl)c1/C=N/O	-2.5	?	12.0	2.4	0.4	19.1
COc1cc(-c2nc3ccc(C)cn3c2NCc2ccccc2)ccc1-c1cccc(Cl)c1	·	·	69.4	102.0*	·	41.7
O=C(Cn1cncc1-c1ccc([N+](=O)[O-])cc1)Nc1cccc2ccccc12	-1.1	1.4	-6.7	5.2	21.3*	·
O=c1cc(O)c2c(=O)n(-c3ccccc3)c3c(c2o1)CCCCCC3	3.2	-0.6	-9.9	-1.1	16.8*	7.5
COc1ccc(S(=O)(=O)N2CCCCC2)cc1NC(=O)Cc1cccc(C(F)(F)F)c1	·	·	·	·	·	3.7
CCN(CC)c1ccc(C=Nc2ccc(N(C)C)cc2)c(O)c1	5.0	22.1	8.5	12.0	0.8	15.2
O=C(NC1CC1)C1CC(=O)N(c2ccc(F)cc2)C1 (configuration not stated)	1.1	3.3	6.0	-0.3	0.0	-11.7
CC(C)=C1C2CCC1C(C(=O)Nc1sc(C)c(-c3ccc(C(C)C)cc3)c1C(N)=O)C2C(=O)O (configuration not stated)	2.4	6.4	45.7	3.1	2.9	11.9
OC(CNCCC1C=Nc2ccccc21)Cn1c2ccc(Cl)cc2c2cc(Cl)ccc21 (configuration not stated)	3.6	99.3*	106.4*	99.5*	17.1*	·
CCOC(=O)C1(Cc2cccc(OC)c2)CCN(Cc2cccc(OC)c2O)CC1	0.6	9.6	-3.0	-1.9	1.0	27.5
CC1C(=O)N2CCCc3cc(S(=O)(=O)N4CCN(c5ccc(F)cc5)CC4)cc1c32 (configuration not stated)	-1.9	1.5	-0.9	-3.8	-2.3	26.2
CS(=O)(=O)NCCCCCCNS(C)(=O)=O	1.5	16.7	-12.8	-1.1	-5.2	-25.7
N#C/C(=C/c1ccc(Sc2nc3ccccc3[nH]2)o1)c1cccc(F)c1	5.5	8.2	54.5	-2.8	6.1	21.5
O=C1CN2C(=Nc3ccc(Cl)cc3C2c2ccccc2)CN1 (configuration not stated)	-0.6	87.5*	6.0	0.0	-4.4	28.5
O=C1NN(c2ccccc2)C(=O)/C1=C/c1ccc(-c2ccc(Cl)c(C(=O)O)c2)o1	·	-34.0	·	·	·	·
